Rows were chosen to be rich in hits. Some 21% of all compounds tested hit in one or more screens of this group.
Pf growth 96h – Primary qHTS for delayed death inhibitors of the malarial parasite plastid, 96 hour incubation; P. falciparum luciferase reporter growth, 96 h; Potency, µM (series often up to 28.7 µM), actives largely listed as inhibitors; actives 6.9% (n = 320,000); AID 504834, 2011
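Cell-based qHTS: luciferase-tagged P. falciparum in erythrocytes (2% hematocrit, 0.05% parasitemia final) incubated with compounds for 96 hours, 37 C, 5% CO2; luciferase detection reagent then added and luminescence measured.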
Pf growth 48h – Primary qHTS for delayed death inhibitors of the malarial parasite plastid, 48 hour incubation | P. falciparum luciferase growth in erythrocytes, 48 h | AID 504832, 2011 | actives 5.9% (n = 310,000) | Potency, µM (highest dose often 28.7 µM), actives largely listed as inhibitors
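Cell-based growth assay: transgenic P. falciparum expressing firefly luciferase, cultured in red cells within RPMI 1640 containing 0.5% w/v Albumax, 24 mM bicarbonate and gentamycin. A drop in luciferase activity indicates inhibition.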
Shiga toxin inh – A qHTS for Small Molecule Inhibitors of Shiga Toxin | Vero cells, Shiga toxin protein synthesis inhibition reporter | inhibition, % at 38.7 µM | actives 9.2% (n = 290,000) | AID 2315, 2010; in the data active = inhibition mostly above about 28%, no sharp cut-off; inactive = mostly below about 43%
NS1 inh – qHTS Assay for Inhibitors of Influenza NS1 Protein Function. actives 0.4% (n = 270,000). Potency, µM (series often up to 46.1 µM). AID 2326, 2010; calls by dose curve; note: actives are rising curves; nearly all actives have a fitted effect of over 50% in size
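OD600 was taken as the measure of yeast growth restored by compound in an NS1-expressing S. cerevisiae strain. Cells had been washed out of glucose medium and diluted 1:100 into galactose -URA medium, pH 6.0.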
CHX counter – Cycloheximide Counterscreen for Small Molecule Inhibitors of Shiga Toxin; actives 12% (n = 300,000); cell reporter, cycloheximide protein synthesis inhibition counterscreen; max response, %; in the data active = max response mostly above about 13%, no sharp cut-off; inactive = mostly below about 14%; note: read at 38.3 µM for the half of the compounds with a filed dose
Of the large screens only hits and unclear results are named; the others gave an inactive call. Unless noted, calls come from the whole dose curve; as a rule, active = well fitted inhibition curve with a large enough effect; inconclusive = small, poorly fitted or top-dose-only effect, or another doubt; inactive = no such curve, though single readings can be large or run the other way.

Cc1ccsc1CN(C)C(=O)CCc1nnc(COc2ccccc2)o1	Shiga toxin inh 56, CHX counter 35
CNc1sc(C(=O)c2cccs2)c(N)c1-c1nc2ccccc2s1	Shiga toxin inh 176, CHX counter 40
CC(=O)Oc1ccccc1/C=C/c1nc2ccccc2c(=O)o1	Pf growth 48h 1.47µM
COc1ccc(/C(O)=C/C(=O)C(=O)NNC(=O)c2ccccc2)cc1	CHX counter 29.9
COc1ccc(Cl)cc1NC(=O)COC(=O)CCNS(=O)(=O)c1cccs1	none (no result: Shiga toxin inh, NS1 inh, CHX counter)
CCN(C1CCCCC1)S(=O)(=O)c1ccc(OC)c(C)c1	none
CCOC(=O)c1csc(N/N=C2\CCCc3ccccc32)n1	Pf growth 96h inconclusive, Shiga toxin inh 33, CHX counter 12 (no result: Pf growth 48h)
O=C(O)CSc1ccc2ccccc2n1	Pf growth 96h inconclusive
Fc1ccc(-c2nc3c(-c4ccc(Cl)cc4)cnn3cc2CCN2CCOCC2)cc1	Pf growth 96h inconclusive, Pf growth 48h inconclusive
COc1cc(Br)cc(C2C3=C(CCCC3=O)N(c3ccc(F)cc3)C3=C2C(=O)CCC3)c1O	Pf growth 96h inconclusive, Pf growth 48h 5.22µM
Clc1ccccc1Cc1noc(CN2CCSCC2)n1	CHX counter 12.1
COc1cc(S(=O)(=O)N(Cc2cccc(OC)c2OC)CC2CCCO2)ccc1-n1cnnn1 (stereo unspecified)	Pf growth 96h inconclusive, Pf growth 48h inconclusive
COc1ccc(-n2c(C)c3c(OC)cccc(=O)c3c2C)cc1	Pf growth 96h 10µM, Pf growth 48h inconclusive
Cc1ccsc1/C=C(/C#N)C(=O)NCc1ccccc1	CHX counter 12
COc1ccc(NC(=O)CSc2ccc(-c3cccnc3)nn2)c(OC)c1	Pf growth 96h inconclusive, Pf growth 48h inconclusive
COc1ccc(CN(Cc2cccnc2)S(=O)(=O)c2ccc(-n3cnnn3)c(OC)c2)cc1	Pf growth 48h 12µM
CCCNC(=O)NS(=O)(=O)c1ccc(Cl)cc1	none
Cc1sc2ncnc(NCc3cccnc3)c2c1C	none (no result: NS1 inh)
O=C(NNc1nc(-c2ccc(Br)cc2)cs1)c1ccco1	Pf growth 48h 1.7µM, Shiga toxin inh 81, CHX counter 31
CN(Cc1ccco1)C(=O)c1ccc(S(=O)(=O)N2CCCCCC2)cc1	none (no result: Shiga toxin inh, NS1 inh, CHX counter)
Cc1onc(-c2ccccc2)c1C(=O)N1CCCSC1=Nc1ccccc1	Pf growth 96h inconclusive, Pf growth 48h 2.9µM
CCOc1ccc(NC(=S)N2CCC(c3ccc(C)cc3)C2)cc1 (stereo unspecified)	none
O=C(O)C1CCCN1C(=O)NC1CCCCC1 (stereo unspecified)	none
C#CCOCCOCCOCCNc1nc(N2CCN(C(=O)[C@H](Cc3ccc(O)cc3)n3cc([C@@H](N)C(C)CC)nn3)CC2)nc(N2CCN(C(=O)[C@H](Cc3cc4ccccc4[nH]3)n3cc([C@@H](N)Cc4ccc(O)cc4)nn3)CC2)n1 (stereo partly specified)	Pf growth 96h inconclusive, Pf growth 48h 10µM
CN1CCC(OC(=O)C(Oc2ccc(Cl)cc2)Oc2ccc(Cl)cc2)CC1	none (no result: Shiga toxin inh, NS1 inh, CHX counter)
Cc1ccc(OCc2nn3c(-c4n[nH]c5c4CCC5)nnc3s2)cc1	Pf growth 96h inconclusive (no result: Pf growth 48h)
O=C1CCN(S(=O)(=O)c2ccccc2)CCN1CCOCc1cccc(F)c1	none
CCCC(=O)NNC(=O)c1ccoc1C	none
CCC(=O)N1CCC2(CC1)Oc1ccc(F)cc1C(=O)C21CC(c2ccc(Cl)cc2)=NO1 (stereo unspecified)	Pf growth 96h inconclusive, Pf growth 48h inconclusive, NS1 inh inconclusive
CC1(c2ccccc2)NC(=O)N(CC(=O)Nc2ccccc2C(=O)N2CCCCC2)C1=O (stereo unspecified)	none (no result: Shiga toxin inh, NS1 inh, CHX counter)
COC(=O)C1=NN(C(=O)c2ccccc2)C(C)(O)C1 (stereo unspecified)	none (no result: Pf growth 48h)
CN(C)c1ccc(S(=O)(=O)NCC(=O)OCC(=O)c2ccc[nH]2)cc1[N+](=O)[O-]	none (no result: Shiga toxin inh, NS1 inh, CHX counter)
O=C(NC(Cc1ccccc1)C(=O)O)/C(=C/c1ccccc1)NC(=O)c1ccco1 (stereo unspecified)	Pf growth 96h 5.2µM, NS1 inh inconclusive
COc1ccc(-c2noc3c2-c2nc(-c4ccccc4F)sc2CC3)cc1	none
CCc1n[n+](CC(=O)c2ccccc2)c(N)s1	CHX counter 22 (no result: NS1 inh)
Cc1cc(O)c2c(c1)C(=O)C13C(=C2O)C(=O)[C@H]2[C@@H](O)[C@@H]1[C@H]1[C@H](O)[C@@H]3C(=O)C3=C(O)c4c(O)cc(C)cc4C(=O)C312 (stereo partly specified)	Pf growth 96h 3.29µM, Pf growth 48h 4.15µM (no result: Shiga toxin inh, NS1 inh, CHX counter)
O=C1CC(C(=O)N2CCCc3ccccc32)CN1c1ccc(Cl)cc1 (stereo unspecified)	Pf growth 96h inconclusive, CHX counter 39
COc1ccccc1N1CCN(C(=O)CCC(=O)N2CCN(c3ccc(F)cc3)CC2)CC1	none
C=C1C[C@H]2[C@@H]3C=C(C)C4=CC(=O)CC[C@]4(C)[C@H]3CC[C@]2(C)[C@@]1(OC(C)=O)C(C)=O	Pf growth 96h inconclusive, Pf growth 48h 9.28µM (no result: NS1 inh)
CCOc1ccc(C(=O)OC2CCN(C)CC2)cc1	CHX counter 14
COC(=O)c1ccc(NC(=O)Nc2ccc([N+](=O)[O-])cc2)cc1	Pf growth 48h inconclusive
c1ccc2c(c1)ncn2CCC1CCCCC1	Pf growth 96h inconclusive
O=C(O)CC(Cc1ccccc1)(C(=O)O)c1ccccc1 (stereo unspecified)	Pf growth 96h inconclusive
O=C(Nc1ccc(Cl)cc1)c1ccc(CN2CCc3ccccc3C2)cc1	Pf growth 96h inconclusive
CCOC(=O)N1N=C(c2ccccc2)CC1(O)C(C)(F)F (stereo unspecified)	Pf growth 96h inconclusive
C/C(CC(=O)Nc1ccc2ccccc2c1)=N\NC(=O)c1ccc(O)c(O)c1	Shiga toxin inh 86, CHX counter 38
COc1ccc(NC(=O)COc2ccc3c(c2)OCO3)cc1	none
CCCCCCn1c(C(C)NC(=O)c2ccco2)nc2ccccc21 (stereo unspecified)	Pf growth 96h inconclusive, Pf growth 48h inconclusive, CHX counter 11.5
COc1ccccc1OCCCOc1ccc([N+](=O)[O-])cc1Cl	Shiga toxin inh 125.7, CHX counter 50.0
Nc1ccc2c(c1)nnn2-c1ccccc1	CHX counter 32.0
Cc1ccnc(SCc2cc(=O)c(OC(=O)c3cccs3)co2)n1	none (no result: NS1 inh)
COc1ccc(-c2nn(-c3ccccc3)cc2/C=N/O)cc1OC	none
O=C(NNC(=O)C12CC3CC(CC(C3)C1)C2)[C@@H]1C[C@H]1c1ccccc1	Pf growth 96h inconclusive, Shiga toxin inh 46, CHX counter 26 (no result: NS1 inh)

Screens: PubChem, National Center for Advancing Translational Sciences (NCATS)
